Screening results (PubChem)
In the library only some 4% were active in any assay of this set; here they are far more common.
Beta cell apopt – inhibitors of cytokine-induced beta cell apoptosis, primary screen, luminescence; INS-1E cytokine-induced death, ATP luminescence, 48 h; percent of positive-control rescue, neutral wells zero; protection from apoptosis, % (concentration not given with the values); 300,000 compounds, 0.8% hits; AID 435005, 2010;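 active = Every replicate reaches about 75%, or at least half do and their mean reaches it too, limit read from the data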;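 also: 0% = cytokine-treated negative control wells and 100% = positive control rescue; higher means more ATP so stronger rescue from cytokine killing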
CSC inhib – cancer stem cell viability inhibitors, primary screen, luminescence; cancer stem cell-like cells viability; inhibition, % at 7.5 µM; 300,000 compounds, 1.1% hits; AID 2717, 2010; in the data active = inhibition above about 75%; tested in HMLE shEcad cells
Gli-Sufu antag – Gli-Sufu pathway antagonists, primary screen, luciferase luminescence, Sufu-KO-LIGHT cells, uHTS; Sufu-KO-LIGHT fibroblasts, Gli luciferase reporter luminescence; inhibition, % at 5 µM; 340,000 compounds, 0.74% hits; AID 588413, 2011;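 active = inhibition above about 55%, limit read from the data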;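 also: 0% = DMSO-treated cells and 100% = wells with medium but no cells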
Mdm2 MdmX PPI – inhibitors of human Mdm2-MdmX association, primary screen, cell-based, luminescence, split luciferase, SaOS-2, uHTS. SaOS-2 split-luciferase Mdm2/MdmX complementation. inhibition, % at 8 µM. 330,000 compounds, 3% hits. AID 485346, 2010;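 active = inhibition of at least 50% at 8 µM in the primary screen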
PAX8 inh HTS – inhibitors of PAX8-driven TPO luciferase reporter, primary screen, RMG-I cells, single concentration | SteadyGlo, 24 h | inhibition, % at 12.6 µM | 360,000 compounds, 1.2% hits | AID 652154, 2013;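 active = mean replicate inhibition at least 60% with every replicate also reaching 60%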;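 also: luciferase light reporting Pax8 driven TPO promoter activity; plate controls were median of neutral control wells for no effect and mitoxantrone controls for full effect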
Shn3 inh set2 – reduction of Shn3 3'UTR firefly luciferase signal, primary screen, Schnurri-3 inhibitor project, cell-based, Clone20 osteoblasts, set 2; 360,000 compounds, 0.52% hits; AID 588674, 2011; Clone20 osteoblast Shn3 3'UTR firefly luciferase, 24 h; inhibition, % at 12.5 µM;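 active = mean inhibition of at least 75% with every replicate also reaching 75%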;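 also: 0% = median of neutral control wells and 100% = pilot-screen positive control compound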
Gli-Sufu confirm – Gli-SUFU pathway antagonists, confirmation, single concentration, luciferase luminescence, Sufu-KO-LIGHT cells. Gli luciferase reporter. shares compounds with Gli-Sufu antag. inhibition, % at 5 µM. 2,500 compounds, 40% hits;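 active = mean inhibition at 5 µM reaching about 45%, limit read from the data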;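 also: plate controls were DMSO-treated cells for no effect and wells lacking cells for full effect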
SufuKO cytotox – cytotoxicity in Sufu-KO-LIGHT cells, confirmation, cytotoxicity control for Gli-SUFU antagonist project, cell-based, ATP luminescence, single concentration. shares compounds with Gli-Sufu antag. cytotoxicity, % at 5 µM. 2,500 compounds, 32% hits. AID 651994, 2013;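 active = mean cytotoxicity at 5 µM above about 25%, limit read from the data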;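 also: cells exposed to compound overnight for roughly 16 to 18 hours; plate controls were DMSO wells with cells for no effect and medium without cells for full effect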
Wnt3a cs – Wnt3a reporter signal inhibition, confirmation, counter-screen for Gli-SUFU antagonist project, Wnt-LIGHT cells, luminescence, single concentration; 2,500 compounds, 20% hits; shares compounds with Gli-Sufu antag; inhibition, % at 6.25 µM; AID 651995, 2013; Wnt3a-driven luciferase reporter;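 active = mean inhibition above about 25%, limit read from the data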
Numbers without * were called inactive; x = not tested or not shown.

SMILES	Beta cell apopt	CSC inhib	Gli-Sufu antag	Mdm2 MdmX PPI	PAX8 inh HTS	Shn3 inh set2	Gli-Sufu confirm	SufuKO cytotox	Wnt3a cs
C[C@H](CO)N1C[C@H](C)[C@H](CN(C)C(=O)c2ccc(F)cc2)Oc2ncc(C3=CCCC3)cc2C1=O	x	x	x	x	9.2	x	x	x	x
CCN(CC(=O)Nc1cc(Cl)ccc1C)C(=O)CSCc1c(C)noc1C	-0.5	-4.7	51.6	8.4	5.8	-8.2	12.7	21.8	-10.1
COC(=O)/C(=C\Nc1ccc(OC)cc1)NC(=O)c1ccc(Cl)cc1Cl	-1.1	2.4	-27.4	16.4	x	-6.4	x	x	x
Cc1cccc(N(Cc2ccccc2)C(=O)CCl)c1	x	x	76.9*	x	122.7*	25.0	29.1	27.5*	-8.6
COc1ccc(CN(C)C[C@@H]2Oc3ccc(NC(=O)CCC(F)(F)F)cc3C(=O)N([C@H](C)CO)C[C@H]2C)cc1	x	x	x	x	7.4	x	x	x	x
O=C1CN(C(=O)c2ccccc2F)c2ccccc2N1	-9.3	-1.3	-2.5	6.5	x	12.9	x	x	x
CCCn1c(Sc2nc3c(c(=O)[nH]c(=O)n3C)n2CCC)nc2c1c(=O)[nH]c(=O)n2C	-6.5	-15.1	99.0*	18.6	-2.8	-8.8	8.8	2.5	-3.8
COc1ccc(S(=O)(=O)Nc2ccc(F)cc2F)cc1C(=O)N1CCOCC1	6.2	4.3	60.9*	6.3	-5.3	10.9	6.3	14.2	-10.0
CCc1nnc(NC(=O)c2cc(-c3ccco3)nc3ccccc23)s1	-5.3	-0.5	61.2*	17.9	12.6	-4.8	9.5	10.8	-5.2
COc1ccc(CN(C)C[C@H]2Oc3ccc(NS(=O)(=O)c4ccc(Cl)cc4)cc3CC(=O)N([C@H](C)CO)C[C@@H]2C)cc1	x	x	x	x	-6.4	x	x	x	x
COc1ccccc1CN1CCc2c([nH]c3ccccc23)C1	-1.2	8.8	18.1	22.1	4.1	3.1	x	x	x
COc1ccc(CNCCc2ccc(Cl)cc2)cc1OCc1ccccc1	39.7	45.0	53.0	37.6	x	83.7	29.2	6.0	4.6
CN(CC(=O)Nc1ccc(Cl)cc1)CC(=O)Nc1cccc(Br)c1	-6.0	26.0	55.1*	5.5	15.7	14.6	15.3	5.8	-50.9
Cc1noc(C)c1S(=O)(=O)Nc1ccc2c(c1)C(=O)N([C@H](C)CO)C[C@@H](C)[C@@H](CN(C)C(=O)CCCN(C)C)OCCCC[C@@H](C)O2	x	x	x	x	-13.7	x	x	x	x
O=c1cc(CSc2nnc(-c3cccs3)n2Cc2ccccc2)nc2sc3ccccc3n12	68.4	-4.6	62.5*	25.5	27.1	73.5	57.3*	33.4*	37.3*
CCn1nc(C)c(CN2CCCC(C(=O)c3cccc(OC(C)C)c3)C2)c1C (stereo not drawn)	25.1	3.0	71.2*	33.2	9.9	81.0	32.8	20.0	39.9*
O=C(CN1C(=O)c2ccccc2S1(=O)=O)c1cccc(Br)c1	-0.7	-8.7	67.0*	23.3	0.5	52.5	74.2*	11.0	84.8*
Cc1cc(NC(=O)CSc2nc(Cc3ccc(O)cc3)c(C)[nH]2)no1	x	1.3	52.8	-0.3	-2.7	16.1	14.9	6.1	-17.5
C[C@@H]1CCCCO[C@H](CN(C)C(=O)Nc2ccccc2)[C@H](C)CN([C@H](C)CO)C(=O)c2cc(NC(=O)NC3CCCCC3)ccc2O1	x	x	x	x	7.0	x	x	x	x
